High-throughput results: PubChem, several laboratories
Shown are actives, neighbours in structure and some others; about 1.3% of the full set was active somewhere.
SRC3 inh – inhibitors of human steroid receptor coactivator 3 (SRC3). Q9Y6Q9. HEK293 GAL4-SRC3 luciferase reporter, luminescence. inhibition, % at 3.6 µM. 0.17% of 360,000 active. AID 588352;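 active means inhibition above a per-campaign cutoff, the mean of all compounds plus 3 SD, cut at about 60% in these data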;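 further: 0% = DMSO-treated cells and 100% = gossypol-treated cells at 36 µM; higher means less SRC3-driven luciferase light from the GAL4 reporter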
NR2F2 inh – blocks human COUP-TFII nuclear receptor. P24468. HEK293T NGFI-A luciferase reporter, luminescence. inhibition, % at 8.6 µM. 0.7% of 370,000 active. AID 686940;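 active means inhibition above a per-plate cutoff, mean inhibition of test wells between control levels plus 3 SD, cut at about 38% in these data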;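 further: cells cotransfected with COUP-TFII expression vector driving the NGFI-A reporter; 0% = median of COUP-TF2 test wells and 100% = reporter-only cells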
NCOA2 inhibitor – inhibits human steroid receptor coactivator 2 | Q15596 | HEK293 GAL4-SRC2 luciferase reporter, luminescence | inhibition, % at 9 µM | 0.17% of 370,000 active;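 active means inhibition above the mean inhibition of all tested compounds plus 3 SD, set per campaign, cut at about 52% in these data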;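 further: 0% = DMSO treated cells and 100% = cells given Gossypol at 36 µM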
NR5A2 inv ag – inverse agonists of human LRH-1 (NR5A2). HEK293T StAR-luciferase reporter, LRH-1 transfected, 24 h. O00482. AID 602396. 0.13% of 360,000 active. inhibition, % at 3.6 µM;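 active means inhibition above the mean inhibition of all tested compounds plus 3 SD, cut at about 73% in these data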;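 further: 0% = DMSO wells and 100% = reporter-only cells lacking LRH-1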
Gli-Sufu block – blocks Gli-Sufu signaling in a luciferase reporter | Sufu-KO-LIGHT fibroblasts, Gli luciferase reporter luminescence | inhibition, % at 5 µM | 0.74% of 340,000 active;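 active means inhibition above about 55%, limit read from the data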;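 further: 0% = DMSO-treated cells and 100% = wells with medium but no cells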
SRC1 inh – inhibits human SRC1 coactivator. inhibition, % at 3.6 µM. AID 588354. Q15788. 0.12% of 360,000 active. HEK293 GAL4-SRC1 luciferase reporter, luminescence;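 active means inhibition above the campaign mean plus 3 SD, with each screening campaign given its own cutoff, cut at about 60% in these data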;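 further: 0% = DMSO treated cells and 100% = gossypol at 36 µM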
Gli antag conf – Gli-SUFU antagonism confirmation, single concentration | shares compounds with Gli-Sufu block | Sufu-KO-LIGHT cells, Gli luciferase reporter, luminescence | AID 602428 | inhibition, % at 5 µM | 40% of 2,500 active;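 active means mean inhibition at 5 µM reaching about 45%, limit read from the data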;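 further: plate controls were DMSO-treated cells for no effect and wells lacking cells for full effect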
Gli cytotox – cytotoxic in Gli-SUFU antagonist counter-screen. Sufu-KO-LIGHT cells cytotoxicity, ATP luminescence. 32% of 2,500 active. cytotoxicity, % at 5 µM. shares compounds with Gli-Sufu block;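 active means mean cytotoxicity at 5 µM above about 25%, limit read from the data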;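 further: cells exposed to compound overnight for roughly 16 to 18 hours; plate controls were DMSO wells with cells for no effect and medium without cells for full effect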
Wnt3a counter – counter-screen for Gli-SUFU antagonists: Wnt3a reporter inhibition; AID 651995; Wnt-LIGHT cells, Wnt3a-driven luciferase reporter, luminescence; shares compounds with Gli-Sufu block; inhibition, % at 6.25 µM; 20% of 2,500 active;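 active means mean inhibition above about 25%, limit read from the data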
Starred values were filed as active, the others as inactive; · = no result shown.

SMILES	SRC3 inh	NR2F2 inh	NCOA2 inhibitor	NR5A2 inv ag	Gli-Sufu block	SRC1 inh	Gli antag conf	Gli cytotox	Wnt3a counter
Cc1cccc(-c2nc(NCCCN(C)C)c3ccccc3n2)c1	-19	4	-42	-44	55*	-21	21	5	-49
CN(CC(=O)Nc1cccc(S(=O)(=O)NC2=NCCCCC2)c1)Cc1ccc(C(C)(C)C)cc1	-2	4	3	-3	23	-2	·	·	·
COC(=O)C1CN(Cc2cn(CCC3OCCO3)nn2)CCS(=O)(=O)N1Cc1ccccc1 (centres undefined)	·	-10	12	·	·	·	·	·	·
O=c1cc(N2CCN(c3ccccc3)CC2)[nH]c(=O)n1-c1ccccc1Cl	-9	16	0	-7	-4	-10	·	·	·
CCOC(=O)c1sc(Nc2ccccc2Cl)nc1C	-32	-27	-54	-114	-51	-74	·	·	·
COc1ccc(CN2C/C(=C/c3ccccc3)N3C(=O)C[C@@H](c4ccc5ccccc5c4)N=C23)c(OC)c1	·	8	17	·	·	·	·	·	·
Cc1ccc(S(=O)(=O)N2CCC(C(=O)N[C@@H](C)C(=O)Nc3ccc4c(c3)OCO4)CC2)cc1	-5	1	-17	3	53	-30	21	15	-4
CCOC(=O)N1CCN(Cc2ccc(O)c3ncccc23)CC1	·	4	-36	·	26	·	·	·	·
CN1/C(=C/C(=O)C2CCC2)Sc2ccccc21	-102	-55	-25	-77	-44	-64	·	·	·
Cc1nc2ccccc2n1CC(=O)NC(C)C1CC2CCC1C2 (centres undefined)	16	30	-1	4	60*	13	54*	15	15
COc1cc(OC)cc(C(=O)/C=C2\Sc3ccccc3N2C)c1	7	-25	-38	-23	-15	15	·	·	·
CC(=O)N1CCc2cc(S(=O)(=O)NC(C)c3ccccc3)ccc21 (centres undefined)	15	2	8	-3	27	23	·	·	·
Cn1c(C2CCCN2C(=O)OC(C)(C)C)n[nH]c1=S (centres undefined)	-3	-2	9	16	54	1	12	6	-2
CN(C)c1ccncc1C(=O)Nc1ccc(F)cc1F	21	-19	16	11	59*	28	19	-3	4
COc1ccc(COC(=O)N/N=C(\C)CC(=O)Nc2c(C)cc(C)cc2C)cc1	18	1	-3	16	99*	1	15	23	-24
CCNc1ccc(C(=O)OC(C(=O)NC(N)=O)C(C)C)cc1[N+](=O)[O-] (centres undefined)	13	-3	12	2	59*	6	22	-8	-6
CC(C)(C)OC(=O)NCc1cc2c(cc1/C=C/S(=O)(=O)NCc1ccc(F)cc1)OCO2	·	-22	-10	·	·	·	·	·	·
O=C1CCCN1CN1CCCCC1	-16	-29	-5	18	99*	-5	13	22	-14
CCN(CC)S(=O)(=O)c1cccc(NC(=O)CCSc2ccc(Cl)cc2)c1	4	10	7	9	51	3	10	28*	-33
C=CCCC1CN(Cc2ccc(OC)cc2)S(=O)(=O)c2c(Oc3ccc(OC)cc3)cccc2O1 (centres undefined)	·	-4	-19	·	·	·	·	·	·
NC(N)=NC(N)=Nc1ccc2ccccc2c1	7	-20	10	2	5	-14	·	·	·
O=C(c1ccco1)N1CCN(c2ccnc3cc(Cl)ccc23)CC1	11	8	-10	-3	54	6	42	9	-22
c1ccc(Cn2c(-c3ccccc3)c[n+]3c2SCCC3)cc1	14	13	9	-8	70*	12	67*	37*	11
CCN(Cc1ccc(NC(C)=O)cc1)CC1CCCN(CCc2cccc(OC)c2)C1 (centres undefined)	10	6	1	8	61*	-10	22	12	50*
COCCOc1nc2c(c(=O)n(C)c(=O)n2C)n1Cc1cccc(OC)c1	29	18	19	11	52	9	44	21	23
SMILES	SRC3 inh	NR2F2 inh	NCOA2 inhibitor	NR5A2 inv ag	Gli-Sufu block	SRC1 inh	Gli antag conf	Gli cytotox	Wnt3a counter
Nc1ccc(O)cc1C(=O)OCC(=O)c1ccc(C2CCCCC2)cc1	24	21	-5	-74	66*	-15	66*	33*	29*
c1ccc(-c2noc(-c3ccncc3)n2)nc1	-67	-43	-32	-152	-34	-116	·	·	·
O=C(Cc1ccccc1)Nc1ccccc1N1CCOCC1	8	-8	15	5	8	3	·	·	·
CN(C)CC1CCC/C(=C\c2ccc(OC(=O)/C=C/c3ccccc3)cc2)C1=O (centres undefined)	-5	15	-6	-10	1	-4	·	·	·
Nc1[nH]c(C(=O)c2ccc(Cl)cc2)c(-c2ccc(Br)cc2)c1C(=O)c1c[nH]c2ccc(F)cc12	·	3	14	·	·	·	·	·	·
CCN(CC)C(=O)CC[C@H]1CC[C@]2(CCCN(C(=O)C3CCCC3)C2)O1	·	-15	24	·	·	·	·	·	·
Cc1cc(C(C)(C)C)ccc1OCCn1ccnc1	-4	5	12	4	55*	-15	30	6	-10
CC(=O)Nc1cccc(C(=O)Nc2cccc3ncccc23)c1	-12	9	-22	0	86*	-32	18	5	23
Cn1c(=O)c2c(nc(NCCOc3ccc(C(C)(C)C)cc3)n2C)n(C)c1=O	11	-6	16	18	64*	-2	47*	8	7
NCCOc1ccccc1-c1ccccc1	13	2	-38	17	-7	-5	·	·	·
COc1ccc(C(=O)NC2CC3CCCC(C2)N3CC(C)C)cc1OC (centres undefined)	-4	8	-3	-1	3	0	·	·	·
O=C(Nc1ccc(Oc2ccccc2)nc1)C1CCN(Cc2ccccc2)CC1	6	18	14	6	65*	8	17	3	-13
Cn1c(SCC(=O)NCc2ccc(F)cc2)ncc(C(=O)Nc2ccccc2)c1=O	-33	5	-5	-14	54	-4	30	13	-14
O=[N+]([O-])c1cc(CN2CCOCC2)c2cccnc2c1O	·	·	·	·	-10	·	·	·	·
Nc1nc(Cl)nc2c1ncn2[C@H]1C[C@H](O)[C@@H](CO)O1	-30	-54	-41	18	83*	3	68*	25*	50*
CCC(C)(C)n1nnnc1C(c1cc2ccc(OC)cc2[nH]c1=O)N1CCc2ccccc21 (centres undefined)	0	-26	17	23	56*	4	27	11	-3
